Screening data: PubChem BioAssay, several laboratories
An excerpt weighted towards active compounds, which were near 3.1% of everything screened.
UBC13 inh = UBC13 polyubiquitin chain formation inhibitors, primary screen, biochemical, TR-FRET, uHTS | Ubiquitin-conjugating enzyme E2 N (Homo sapiens), P61088 | 330,000 tested, 0.47% active | inhibition, % at 20 µM; in the data active means inhibition above about 45%, passing the limit was not always enough
ATG4B inh = ATG4B protease inhibitors, primary screen, biochemical, fluorescence, uHTS; inhibition, % at 8.33 µM; AID 504462, 2011; 340,000 tested, 0.51% active; ATG4B cleavage of LC3-PLA2, NBD-HPC fluorescence, 1 h; Cysteine protease ATG4B (Homo sapiens), Q9Y4P1; in the data active means inhibition above about 40%
MEKK3 PB1 HTS = modulators of MEKK3-MEK5 PB1 binding, primary screen, biochemical, wildtype MEKK3, multiplex bead flow cytometry, Alexa488-MEK5 | Mitogen-activated protein kinase kinase kinase 3 (Homo sapiens), Q99759 | bead-based flow cytometry, Alexa488-MEK5 binding to MEKK3; actives lie on both sides; 0 = blocked by unlabeled MEK5, 100 = vehicle | binding response (% of control), % at 10 µM | 290,000 tested, 1.4% active;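 active means binding response more than 3 SD above or below the average of its plate-row segment, actives on both sides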;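 further: Alexa488 bead fluorescence after subtracting the streptavidin-only scavenger bead signal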
PREPL inh = PREPL enzyme inhibitors, primary screen, biochemical, fluorescence polarization; Prolyl endopeptidase-like (Homo sapiens), Q4J6C6; recombinant PREPL, fluorescence polarization activity-based probe; inhibition, % at 5.96 µM; 320,000 tested, 0.68% active; in the data active means inhibition above about 43%
Target sequence (Q4J6C6 whole entry, looked up): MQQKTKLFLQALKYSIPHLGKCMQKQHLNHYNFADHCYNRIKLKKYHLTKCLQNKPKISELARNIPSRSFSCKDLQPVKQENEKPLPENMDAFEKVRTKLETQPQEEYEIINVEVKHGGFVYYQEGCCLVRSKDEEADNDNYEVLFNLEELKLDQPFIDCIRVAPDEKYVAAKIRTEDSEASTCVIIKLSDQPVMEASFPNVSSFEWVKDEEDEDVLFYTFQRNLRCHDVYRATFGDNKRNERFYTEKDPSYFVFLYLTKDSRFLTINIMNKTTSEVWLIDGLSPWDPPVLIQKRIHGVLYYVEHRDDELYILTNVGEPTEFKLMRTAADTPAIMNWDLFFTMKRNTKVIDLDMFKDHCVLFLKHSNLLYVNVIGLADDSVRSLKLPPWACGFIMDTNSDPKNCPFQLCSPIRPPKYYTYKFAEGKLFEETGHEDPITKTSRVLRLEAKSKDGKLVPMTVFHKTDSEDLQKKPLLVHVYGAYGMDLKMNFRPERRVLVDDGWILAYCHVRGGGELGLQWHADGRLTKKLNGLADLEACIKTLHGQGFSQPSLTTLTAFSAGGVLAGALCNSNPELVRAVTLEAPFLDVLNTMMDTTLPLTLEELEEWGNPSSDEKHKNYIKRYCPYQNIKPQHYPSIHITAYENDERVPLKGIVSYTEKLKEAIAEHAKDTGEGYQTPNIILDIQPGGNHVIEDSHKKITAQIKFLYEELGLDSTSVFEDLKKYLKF
MEKK2wt PB1 HTS = modulators of MEK5 binding to wildtype MEKK2, primary screen, biochemical, multiplex bead flow cytometry, Alexa488-MEK5 | Mitogen-activated protein kinase kinase kinase 2 (Homo sapiens), Q9Y2U5 | Alexa488-MEK5 binding to MEKK2 WT; actives lie on both sides | binding response (% of control), % at 10 µM | 290,000 tested, 1.1% active | AID 1531, 2009; in the data active means binding response below about 67% or above about 130%
MEKK2 mut-MEK5 = MEK5 binding signal on mutant MEKK2 PB1, primary screen, biochemical, multiplex bead flow cytometry, Alexa488-MEK5 | Alexa488-MEK5 binding to MEKK2 mutant | percent response, % at 10 µM | 290,000 tested, 0.35% active; in the data active means percent response above about 24%, passing the limit was not always enough
MEKK2wt confirm = modulators of MEK5 binding to wildtype MEKK2, confirmation, biochemical, single concentration, multiplex bead flow cytometry; shares compounds with MEKK3 PB1 HTS; Alexa488-MEK5 binding to MEKK2 WT; actives lie on both sides; binding response (% of control), % at 10 µM; 5,900 tested, 2.4% active; in the data active means binding response below about 16% or above about 210%; inactive means in between
MEKK2mut confirm = mutant MEKK2 PB1-MEK5 binding signal retest – biochemical, single concentration, multiplex bead flow cytometry, confirmation; shares compounds with MEKK3 PB1 HTS; Alexa488-MEK5 binding to MEKK2 mutant; percent response, % at 10 µM; 5,900 tested, 2% active; in the data active means percent response mostly above about 71%, no sharp cut-off; inactive means mostly below about 38%;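 further: higher means compound restores mutant binding toward wildtype level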
MEKK3 confirm = MEKK3 wild-type PB1 binding to MEK5, inhibitors, confirmation, biochemical, bead multiplex flow cytometry, single concentration, wildtype. shares compounds with MEKK3 PB1 HTS. 5,900 tested, 1.8% active. binding response (% of control), % at 10 µM. Alexa488-MEK5 binding to MEKK3; hits give low values;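 active means binding response below 72% of control, or above a set upper limit, though filed actives all read lower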
Hits are given with their value; - = inactive; . = no result shown; [ ] = another dose, or the depositor's remark.

SMILES	UBC13 inh	ATG4B inh	MEKK3 PB1 HTS	PREPL inh	MEKK2wt PB1 HTS	MEKK2 mut-MEK5	MEKK2wt confirm	MEKK2mut confirm	MEKK3 confirm
O=C(CSc1nnc(-c2ccco2)o1)N1CCOCC1	-	-	-	-	-	-	.	.	.
Nc1nnc(-c2ccco2)s1	-	-	-	-	-	-	.	.	.
COc1ccc(C(C(=O)NC2CCCCC2)N(C(=O)c2sc(C)nc2C)c2ccc(OC)cc2)cc1 (stereo unspecified)	-	-	46.0[inhibitor]	-	-	-	-	-	-
Cc1c(S(=O)(=O)N2CCN(c3ccc(F)cc3)CC2)c(=O)n(C)c(=O)n1C	-	-	-	-	-	-	.	.	.
Cc1ccc(C(=O)N2CCN=C2SCc2ccc([N+](=O)[O-])cc2)cc1C	-	-	64[inhibitor]	-	-	-	-	-	-
COc1ccc(Nc2nc(N)nc(CSCCO)n2)cc1	-	-	-	-	135.0	-	-	-	-
COc1cc(Cn2c(=O)c3c(OC)c(C)cnc3n(C)c2=O)cc(OC)c1	-	-	-	-	-	-	.	.	.
O=C(NCCc1ccccc1)C1CCC(CNS(=O)(=O)c2ccc(F)cc2)CC1 (stereo unspecified)	-	-	-	-	-	-	.	.	.
COc1ncnc2c1sc1nc(-c3ccccc3)c3c(c12)CCCC3	-	-	146	-	-	-	-	-	-
COc1ccccc1-c1nnc(SCC(=O)O)n1-c1ccccc1	-	-	135	-	-	-	-	-	-
Cc1ccc(NC(=O)c2c3c(nc4ccccc24)CCC3)cc1	-	-	72[inhibitor]	-	-	-	-	-	-
CCN1C/C(=C/c2ccc(N3CCOCC3)cc2)C(=O)/C(=C/c2ccc(N3CCOCC3)cc2)C1	.	-	-	-	26[inhibitor]	-	-	-	-
Cc1cc(C)c(S(=O)(=O)N2CCN(C(=O)c3ccc(-n4cncn4)c([N+](=O)[O-])c3)CC2)c(C)c1	-	-	.	-	.	.	.	.	.
CC(C)(C)N(Cc1ccccc1)C(=O)COC(=O)CN1C(=O)NC2(CCCC2)C1=O	-	-	-	-	-	-	.	.	.
Cc1cccc(-c2nc3sc(C)cc3c(=O)o2)c1	-	-	-	-	-	-	.	.	.
CC1(C)CC(=O)c2cc(NC(=O)c3ccc(F)cc3)c(=O)oc2C1	-	-	-	-	-	-	.	.	.
CC(C(=O)Nc1ccc2c(c1)OCO2)N(C)CC(=O)Nc1ccc(Cl)cc1 (stereo unspecified)	.	-	.	.	.	.	.	.	.
Cc1ccc(NC(=O)C(NC2CCCC2)c2ccccc2)cc1Cl (stereo unspecified)	-	-	-	-	142	-	-	-	-
CCCOC(=O)c1ccc(OCC(O)CN2CCN(C(=O)c3ccccc3)CC2)cc1 (stereo unspecified)	-	-	-	-	-	27	-	-	-
N=C1S/C(=C\c2ccccc2)C(=O)N1c1ccc(F)cc1	-	-	138	-	-	-	-	-	-
O=C(CCC(=O)N(CC(=O)NC1CCCC1)Cc1ccccc1Cl)Nc1nccs1	-	-	-	-	-	-	.	.	.
CCCn1c(SCC(=O)Nc2sc(C)c(C)c2C#N)nnc1C(C)C	-	-	124	-	-	-	-	-	-
COc1ccccc1/C=N/NC(=O)c1ccc(CN2C(=O)c3cccc4cccc2c34)cc1	-	-	-	-	-	-	.	.	.
COc1ccc(OC)c(NC(=S)NCCSc2ccc(C)cc2)c1	-	-	142	-	-	-	-	-	-
O=C1CCCc2c1[nH]c1c(Br)cccc21	-	-	-	-	-	-	.	.	.
SMILES	UBC13 inh	ATG4B inh	MEKK3 PB1 HTS	PREPL inh	MEKK2wt PB1 HTS	MEKK2 mut-MEK5	MEKK2wt confirm	MEKK2mut confirm	MEKK3 confirm
CCCC(=O)NC(=S)Nc1nc(-c2ccc(OC)cc2)cs1	-	-	137	-	-	-	-	-	-
COC(=O)c1c(NC(=O)CN(c2ccccc2)S(C)(=O)=O)sc2c1CCCC2	-	-	161	-	-	-	-	-	-
COc1ccccc1CNC(=O)CSc1nnc2ccc(-c3cccnc3)nn12	-	-	-	-	-	171	-	-	-
COc1cc(/C=C(/NC(=O)c2ccccc2)C(=O)N2CCN(C)CC2)c([N+](=O)[O-])cc1OC	-	-	130	-	-	-	-	-	-
CNc1ccccc1C(C)(C)c1cn(-c2ccc([N+](=O)[O-])cc2)nn1	-	-	-	-	-	-	.	.	.
O=C(CSc1n[nH]c(=O)n1Cc1ccco1)Nc1ccccc1	-	-	128.0	-	-	-	-	-	-
COc1cc(/C=N/NS(=O)(=O)c2ccc(C(C)(C)C)cc2)cc([N+](=O)[O-])c1O	-	-	-	-	48[inhibitor]	-	-	-	-
O=C(Nc1ccccc1)/C(=C/c1cccnc1)NC(=O)c1ccco1	-	-	129	-	-	-	-	-	-
O=C(c1ccco1)N1CCN(CC(O)COc2ccc(Br)cc2)CC1 (stereo unspecified)	-	-	-	-	-	-	.	.	.
COc1cc(/C=C2/C(=O)NN(c3ccc(F)cc3)C2=O)cc(Cl)c1O	-	-	-	-	-	-	.	.	.
O=CN1CCN(C(=O)COc2ccc(Cl)cc2Br)CC1	-	-	149	-	-	-	-	-	-
COc1ccc(-c2c(-c3ccc(OCC(=O)NN)cc3O)n[nH]c2C(F)(F)F)cc1	-	-	130	-	-	-	-	-	-
O=C(Nc1ccc2c(c1)OCO2)c1ccc(N2CCCC2)c([N+](=O)[O-])c1	-	-	-	-	-	-	.	.	.
